Laboratory results taken from PubChem BioAssay AID1159580 (chemical genetic matrix, 2015).
Hit rate of the full screen: of about 5,500 compounds, about 2,000 (36%) were called active. About 18% were inconclusive and are not listed. Rule as the data show it: active = normalized growth mostly below about 0.91 (no sharp cut-off); inconclusive = no clear call, values can overlap the other calls; inactive = mostly above about 0.92. Some of the results follow.

Assay: chemical genetic growth profiling, strain panel (AID 1159580);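 also: tested at 20 µM; growth read once vehicle control cultures reached saturation at 30 °C; 1 = growth at the plate median or of vehicle wells; lower values mean less growth of the strain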
Settings: S. cerevisiae deletion strains, growth OD
[1] = locus YAR019C, strain CDC15, stronger effect = lower value
[2] = locus YBL105C, strain PKC1, stronger effect = lower value
[3] = locus YBR135W, strain CKS1, stronger effect = lower value
[4] = locus YBR136W, strain MEC1, stronger effect = lower value
[5] = locus YBR160W, strain CDC28, stronger effect = lower value
[6] = locus YDL017W, strain CDC7, stronger effect = lower value
[7] = locus YDL028C, strain MPS1, stronger effect = lower value
[8] = locus YDL101C, strain DUN1, stronger effect = lower value
[9] = locus YDL108W, strain KIN28, stronger effect = lower value
[10] = locus YDL132W, strain cdc53, stronger effect = lower value
[11] = locus YDL214C, strain PRR2, stronger effect = lower value
[12] = locus YDR052C, strain DBF4, stronger effect = lower value
[13] = locus YDR226W, strain ADK1, stronger effect = lower value
[14] = locus YDR477W, strain SNF1, stronger effect = lower value
[15] = locus YER123W, strain YCK3, stronger effect = lower value
[16] = locus YER133W, strain GLC7, stronger effect = lower value
[17] = locus YFL009W, strain cdc4, stronger effect = lower value
[18] = locus YFL029C, strain CAK1, stronger effect = lower value
[19] = locus YFR003C, strain YPI1, stronger effect = lower value
[20] = locus YFR019W, strain FAB1, stronger effect = lower value
[21] = locus YFR028C, strain CDC14, stronger effect = lower value
[22] = locus YGR040W, strain KSS1, stronger effect = lower value
[23] = locus YGR052W, strain FMP48, stronger effect = lower value
[24] = locus YGR092W, strain DBF2, stronger effect = lower value
[25] = locus YHR030C, strain SLT2, stronger effect = lower value
[26] = locus YHR079C, strain IRE1, stronger effect = lower value
[27] = locus YHR082C, strain KSP1, stronger effect = lower value
[28] = locus YHR205W, strain SCH9, stronger effect = lower value
[29] = locus YIL147C, strain SLN1, stronger effect = lower value
[30] = locus YJL095W, strain BCK1, stronger effect = lower value
[31] = locus YJL157C, strain FAR1, stronger effect = lower value
[32] = locus YJR016C, strain ILV3, stronger effect = lower value
[33] = locus YJR066W, strain TOR1 (second series), stronger effect = lower value
[34] = locus YJR066W, strain TOR1, stronger effect = lower value
[35] = locus YKL048C, strain ELM1, stronger effect = lower value
[36] = locus YKL067W, strain YNK1, stronger effect = lower value
[37] = locus YKL101W, strain HSL1, stronger effect = lower value
[38] = locus YKL193C, strain SDS22, stronger effect = lower value
[39] = locus YKL203C, strain TOR2, stronger effect = lower value
[40] = locus YLR113W, strain HOG1, stronger effect = lower value
[41] = locus YLR133W, strain CKI1, stronger effect = lower value
[42] = locus YLR403W, strain SFP1, stronger effect = lower value
[43] = locus YML070W, strain DAK1, stronger effect = lower value
[44] = locus YMR001C, strain CDC5, stronger effect = lower value
[45] = locus YMR205C, strain PFK2 (second series), stronger effect = lower value
[46] = locus YMR277W, strain FCP1, stronger effect = lower value
[47] = locus YNL006W, strain LST8, stronger effect = lower value
[48] = locus YNL020C, strain ARK1, stronger effect = lower value
[49] = locus YNL161W, strain CBK1, stronger effect = lower value
[50] = locus YNL183C, strain NPR1, stronger effect = lower value
[51] = locus YNL207W, strain RIO2, stronger effect = lower value
[52] = locus YNL222W, strain SSU72, stronger effect = lower value
[53] = locus YNL307C, strain MCK1 (second series), stronger effect = lower value
[54] = locus YOL078W, strain AVO1, stronger effect = lower value
[55] = locus YOL136C, strain PFK27, stronger effect = lower value
[56] = locus YOR061W, strain CKA2, stronger effect = lower value
[57] = locus YOR119C, strain RIO1, stronger effect = lower value
[58] = locus YOR231W, strain MKK1, stronger effect = lower value
[59] = locus YOR329C, strain SCD5, stronger effect = lower value
[60] = locus YPL031C, strain PHO85, stronger effect = lower value
[61] = locus YPL153C, strain RAD53, stronger effect = lower value
[62] = locus YPL204W, strain HRR25, stronger effect = lower value
[63] = locus YPL209C, strain IPL1, stronger effect = lower value
[64] = locus YPL256C, strain CLN2, stronger effect = lower value
[65] = locus YPR025C, strain CCL1, stronger effect = lower value
[66] = locus YPR111W, strain DBF20, stronger effect = lower value
[67] = strain NNK1, stronger effect = lower value
[68] = strain TSCII, stronger effect = lower value

Measured: normalized growth

Cc1ccc2nc3c(nc2c1)-c1ccccc1C3=O
inactive: [1] 0.916 | [2] 0.925 | [3] 0.929 | [4] 0.93 | [5] 0.931 | [6] 0.926 | [7] 0.937 | [9] 0.938 | [10] 0.932 | [13] 0.958 | [17] 0.925 | [18] 0.9 | [19] 0.927 | [21] 0.922 | [29] 0.935 | [32] 0.935 | [38] 0.919 | [44] 0.908 | [46] 0.922 | [47] 0.929 | [49] 0.903 | [51] 0.909 | [52] 0.923 | [54] 0.903 | [59] 0.92 | [63] 0.92 | [65] 0.929 | [66] 0.886
active: [8] 0.716 | [11] 0.247 | [12] 0.861 | [14] 0.279 | [15] 0.217 | [16] 0.339 | [20] 0.281 | [22] 0.3 | [23] 0.255 | [24] 0.15 | [25] 0.208 | [26] 0.209 | [27] 0.261 | [28] 0.391 | [30] 0.227 | [31] 0.21 | [33] 0.259 | [34] 0.225 | [35] 0.309 | [36] 0.235 | [37] 0.264 | [39] 0.275 | [40] 0.288 | [41] 0.224 | [42] 0.181 | [43] 0.243 | [45] 0.261 | [48] 0.196 | [50] 0.259 | [53] 0.199 | [55] 0.226 | [56] 0.205 | [57] 0.29 | [58] 0.246 | [60] 0.278 | [61] 0.265 | [62] 0.263 | [64] 0.277 | [67] 0.8 | [68] 0.874

COc1ccc(OC)c2nc3c(nc12)C(=O)c1ccccc1-3
inactive: [1] 0.97 | [2] 0.969 | [3] 0.974 | [4] 0.974 | [5] 0.974 | [6] 0.968 | [7] 0.984 | [8] 0.953 | [9] 0.972 | [10] 0.972 | [11] 0.997 | [12] 0.971 | locus YDR054C, strain cdc34, stronger effect = lower value 0.957 | [13] 0.979 | [14] 0.971 | [15] 0.942 | [16] 0.988 | [17] 0.978 | [18] 0.969 | [19] 0.974 | [20] 0.974 | [21] 0.981 | [22] 0.973 | [23] 1 | [24] 0.837 | [25] 0.914 | [26] 0.863 | [27] 1.05 | [28] 0.965 | [29] 0.979 | [30] 0.91 | locus YJL128C, strain PBS2, stronger effect = lower value 0.956 | [31] 0.958 | [32] 0.977 | [33] 0.947 | [34] 1 | [35] 0.953 | [36] 0.989 | [37] 0.985 | [38] 0.975 | [39] 1 | [40] 0.899 | [41] 0.967 | [42] 0.932 | [43] 0.979 | [44] 0.971 | [45] 0.996 | [46] 0.976 | [47] 0.973 | [48] 0.94 | [49] 0.958 | [50] 0.99 | [51] 0.971 | [52] 0.974 | [53] 0.945 | [54] 0.975 | [55] 0.958 | [56] 0.938 | [57] 1.05 | [58] 0.902 | [59] 0.966 | [60] 0.935 | [61] 0.929 | [62] 0.94 | [63] 0.96 | [64] 0.902 | [65] 0.979 | locus YPR106W, strain ISR1, stronger effect = lower value 0.98 | [66] 0.968 | [67] 0.98 | [68] 0.968
